In PubChem BioAssay (Tox21) one finds Potency and outcome data, which are given here for seven compounds.

Structures are written as SMILES. Values without a mark were called inactive. Records with an inconclusive call do not appear. The source made the active and inactive calls. Unless noted, calls come from the whole dose curve.

A short description of test [1]: Nuclear factor erythroid 2-related factor 2/antioxidant responsive element (Nrf2/ARE) small molecule agonists: qHTS cell viability counter screen in human keratinocytes (AID 1919968; active = well fitted curve in the direction sought with a large enough effect in the repeat runs; an effect the other way counts as inactive or inconclusive; note: nearly all actives have a fitted effect of over 55% in size). In short, it runs like this: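 Measured as CellTiter-Fluor fluorescence, this readout tracks cytotoxicity in the same wells as the ARE-luciferase screen. HaCaT reporter cells (1,500/well) received compounds after a 5 h pre-incubation and were exposed for 23 h.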

Test [2] can be described thus: Nuclear factor erythroid 2-related factor 2/antioxidant responsive element (Nrf2/ARE) small molecule agonists: luciferase reporter gene qHTS assay in human keratinocytes (AID 1919969; note: nearly all actives have a fitted effect of over 35% in size). (In general: A reporter such as luciferase makes a cellular process visible.)
For test [3], the target named is Gonadotropin-releasing hormone receptor (Homo sapiens) (UniProt P30968). The test can be described thus: Human gonadotropin-releasing hormone receptor (GnRHR) small molecule agonists, calcium flux assay in GnRHR-HEK293 cells (AID 1920063). Note: nearly all actives have a fitted effect of over 35% in size. The procedure, abridged:
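Fluorescence kinetics (480 nm excitation, 540 nm emission; 3 min, 1 s steps) report calcium mobilisation in human GnRHR-HEK293 cells in agonist mode. Dye incubation: 1 h, 37 C.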
In general terms: A change in cytosolic calcium serves as a functional read-out for many receptors and channels.

Test [4] deals with KiSS-1 receptor (Homo sapiens) (UniProt Q969F8). The test can be described thus: Human kisspeptin (KISS1R) small molecule agonists, calcium flux assay in KISS1R-HEK293 cells (AID 1920064; active = well fitted curve in the direction sought with a large enough effect in the repeat runs; an effect the other way counts as inactive or inconclusive). In short, it runs like this: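 Measures KISS1R agonism through calcium-sensitive dye fluorescence in stably transfected HEK293 cells, read for 3 min after pin-tool compound delivery; 15-point titrations in triplicate.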

A short description of test [5]: G protein-coupled receptor (GPCR) small molecule agonists, calcium flux assay: HEK293 wild type cell line counter screen (AID 1920065). In short, it runs like this: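 Readout: fluorescence at 480 nm excitation/540 nm emission, sampled at 1 s intervals for 3 min. Cells had been cultured 18 h, then dye-loaded 1 h at 37 C before compound or ATP addition.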
The nature of test [6]: p53 small molecule agonists, cell-based qHTS assay with human liver microsomes (AID 1963577). In short, it runs like this: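 Fluorescence of the beta-lactamase reporter in p53RE-bla cells, detected with LiveBLAzer substrate (2 h, room temperature, dark), served as the read-out after 16 h compound exposure at 37 C with human liver microsomes and NADPH, each 0.5 mg/mL final.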
Background: qHTS replaces the single test concentration by a dilution series.

Test [7] is described as follows: p53 small molecule agonists, cell-based qHTS assay with rat liver microsomes (AID 1963578). In short, it runs like this:
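Cells carrying a p53 response element–beta-lactamase reporter were plated and rested 5 h, then dosed with compound in DMSO plus rat liver microsomes and NADPH, each at 0.5 mg/mL final. After 16 h at 37 C, LiveBLAzer substrate was added for 2 h.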

Test [8] is described as follows: p53 small molecule agonists, cell-based qHTS assay with human liver microsomes: qHTS cell viability counter screen (AID 1963579). Note: nearly all actives have a fitted effect of over 45% in size. The procedure, abridged: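 Cytotoxicity counter screen: p53RE-bla, 4,000 cells/well; 5 h settle, 37 C/5% CO2; cpd + HLM 0.5 mg/mL + NADPH 0.5 mg/mL (final); 16 h, 37 C; CellTiter-Glo, 30 min RT, luminescence.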
A short description of test [9]: p53 small molecule agonists, cell-based qHTS assay with rat liver microsomes: qHTS cell viability counter screen (AID 1963580). Note: nearly all actives have a fitted effect of over 45% in size. In short, it runs like this: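 HCT-116 p53RE-bla, 4,000 cells/well, 5 h pre-incubation; cpd + rat liver microsomes 0.5 mg/mL + NADPH 0.5 mg/mL (final); 16 h, 37 C; CellTiter-Glo, 30 min RT; luminescence.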
The nature of test [10]: p53 small molecule agonists, cell-based qHTS assay: qHTS cell viability counter screen (AID 1963581). Note: nearly all actives have a fitted effect of over 45% in size. In short, it runs like this: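 In the same plates used for the p53 bla reporter, HCT-116 cells given compounds for 16 h at 37 C received CellTiter-Glo; luminescence was recorded 30 min later at room temperature.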
Test [11] can be described thus: p53 small molecule agonists, cell-based qHTS assay (AID 1963582; active = well fitted activation curve with a large enough effect in the signal ratio in the repeat runs, not every such curve was filed as active; the % refers to the signal ratio). In short, it runs like this: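 Compounds are pin-transferred in DMSO onto p53RE-bla cells and incubated 16 h at 37 C. The B/G FRET beta-lactamase substrate is then applied for 2 h at RT and fluorescence recorded.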
Test [12] addresses 5-hydroxytryptamine receptor 2A (Homo sapiens) (UniProt P28223). Briefly: 5-hydroxytryptamine receptor 2A (HTR2A) small molecule antagonists, cell-based qHTS assay (AID 1963586). Note: nearly all actives have a fitted effect of over 45% in size. Note: potency is the fitted concentration of half-maximal effect. In short, it runs like this:
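Antagonist-mode intracellular calcium assay: DOI (4 nM) added after 5 min compound pre-incubation at room temperature to dye-loaded HTR2A-CHO cells. Fluorescence followed for 3 min, sampled every second.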

For test [13] the target is unchanged. Briefly: 5-hydroxytryptamine receptor 2A (HTR2A) small molecule agonists, cell-based qHTS assay (AID 1963587). Note: nearly all actives have a fitted effect of over 30% in size. The procedure, abridged:
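Kinetic calcium-flux fluorescence (2 min, 1 sec intervals) after compound addition in agonist mode. HTR2A-CHO cells were cultured 18 h, then dye-loaded 1 h at 37 C.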

Test [14] concerns the target Muscarinic acetylcholine receptor M1 (Homo sapiens) (UniProt P11229). Briefly: Cholinergic receptor muscarinic 1 (CHRM1) small molecule antagonists, cell-based qHTS assay (AID 1963588). Note: nearly all actives have a fitted effect of over 40% in size. Note: potency is the fitted concentration of half-maximal effect. The procedure, abridged:
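CHRM1-CHO calcium-flux assay, antagonist mode. Cells were seeded 18 h, dye-loaded 1 h at 37 C and given compound for 5 min at RT, then acetylcholine was added at 50nM. FDSS fluorescence was read 3 min; 15 concentrations, three runs.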

Test [15] has the same target. Briefly: Cholinergic receptor muscarinic 1 (CHRM1) small molecule agonists, cell-based qHTS assay (AID 1963589). Note: nearly all actives have a fitted effect of over 35% in size. The procedure, abridged: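 Each compound was tested at 15 concentrations across three independent runs on dye-loaded CHO cells stably expressing human CHRM1, reading intracellular calcium fluorescence kinetically at 1 sec intervals.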
Test [16] in a line: cAMP Responsive Elements (CRE) small molecule agonists, cell-based qHTS assay (AID 1963590). In short, it runs like this: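 Cell line: CRE-bla HEK 293T; medium DMEM/10% dialyzed FBS/0.1 mM NEAA/1 mM pyruvate/25 mM HEPES; 3 h compound exposure; beta-lactamase FRET readout after 2 h substrate loading at RT.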
Test [17] is described as follows: cAMP Responsive Elements (CRE) small molecule antagonists, cell-based qHTS assay (AID 1963591; active = well fitted inhibition curve with a large enough effect in the signal ratio in the repeat runs, not every such curve was filed as active; the % refers to the signal ratio). In short, it runs like this: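 Inhibition of NKH477-driven (0.25 uM final) CRE-beta-lactamase signal in HEK293T cells, 3 h compound exposure at 37 °C, detected by FRET substrate fluorescence.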
Test [18] deals with Beta-2 adrenergic receptor (Homo sapiens) (UniProt P07550). The test can be described thus: Adrenergic beta2 receptor (ADRB2) small molecule antagonists, cell-based qHTS assay (AID 1963592). Note: series mostly up to about 92 µM; nearly all actives have a fitted effect of over 50% in size. The procedure, abridged:
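Cells (CHO, stable ADRB2 overexpression) incubated 18-20hr at 37C; compounds added from DMSO; agonist mix (1nM isoproterenol, 100uM IBMX, 25uM Ro-20-1724) added; 0.5hr RT; d2-cAMP and anti-cAMP-cryptate added; 1hr RT; 665/615 nm read.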

Test [19] concerns the target D(2) dopamine receptor (Homo sapiens) (UniProt P14416). The test can be described thus: Dopamine D2 receptor (DRD2) small molecule agonists, cell-based qHTS assay (AID 1963594). Note: nearly all actives have a fitted effect of over 35% in size. The procedure, abridged:
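cAMP accumulation in DRD2-HEK293 cells measured by HTRF after 1 h detection; compounds added 10 min before NKH477 (200nM […]) forskolin-analogue stimulation, 30 min at room temperature, with Ro20-1724 present at 0.1 mM final.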

For test [20] the target is unchanged. Briefly: Dopamine D2 receptor (DRD2) small molecule antagonists, cell-based qHTS assay (AID 1963595; active = well fitted inhibition curve with a large enough effect in the signal ratio in the repeat runs, with a control signal flat; the % refers to the signal ratio). The procedure, abridged:
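Cells were plated and grown for 24 h at 37 °C. Ro20-1724 (0.1 mM final) went in first, then compound for 10 min. NKH477 (200 nM) with quinpirole (12 nM) followed for 30 min at RT, then HTRF detection reagents for 1 h.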

5-hydroxytryptamine receptor 2A (Homo sapiens), sequence (P28223 whole entry, looked up): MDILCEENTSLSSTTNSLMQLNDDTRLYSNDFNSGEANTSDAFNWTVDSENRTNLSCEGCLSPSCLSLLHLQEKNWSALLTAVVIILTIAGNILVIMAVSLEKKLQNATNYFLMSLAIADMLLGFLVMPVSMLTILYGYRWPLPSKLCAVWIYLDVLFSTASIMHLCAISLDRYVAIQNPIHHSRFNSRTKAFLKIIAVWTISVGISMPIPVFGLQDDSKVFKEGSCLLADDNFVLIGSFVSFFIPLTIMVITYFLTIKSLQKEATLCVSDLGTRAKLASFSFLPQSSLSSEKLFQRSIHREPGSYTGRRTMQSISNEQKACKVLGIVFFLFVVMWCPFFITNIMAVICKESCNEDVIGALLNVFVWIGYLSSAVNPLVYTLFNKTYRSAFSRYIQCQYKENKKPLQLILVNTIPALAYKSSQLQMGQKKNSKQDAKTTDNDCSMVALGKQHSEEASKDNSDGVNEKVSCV
D(2) dopamine receptor (Homo sapiens), sequence (P14416 whole entry, looked up): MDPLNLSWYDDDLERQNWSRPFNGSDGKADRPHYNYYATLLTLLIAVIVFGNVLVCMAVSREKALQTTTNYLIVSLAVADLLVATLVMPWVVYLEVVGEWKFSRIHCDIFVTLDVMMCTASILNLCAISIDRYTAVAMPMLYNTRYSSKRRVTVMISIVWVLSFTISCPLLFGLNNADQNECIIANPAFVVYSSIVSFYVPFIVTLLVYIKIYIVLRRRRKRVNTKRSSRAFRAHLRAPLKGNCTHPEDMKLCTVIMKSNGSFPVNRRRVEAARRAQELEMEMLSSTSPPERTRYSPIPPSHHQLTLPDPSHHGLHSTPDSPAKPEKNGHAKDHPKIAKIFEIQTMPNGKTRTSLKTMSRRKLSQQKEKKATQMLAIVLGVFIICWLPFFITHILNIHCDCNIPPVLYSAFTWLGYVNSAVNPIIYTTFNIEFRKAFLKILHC
KiSS-1 receptor (Homo sapiens), sequence (Q969F8 whole entry, looked up): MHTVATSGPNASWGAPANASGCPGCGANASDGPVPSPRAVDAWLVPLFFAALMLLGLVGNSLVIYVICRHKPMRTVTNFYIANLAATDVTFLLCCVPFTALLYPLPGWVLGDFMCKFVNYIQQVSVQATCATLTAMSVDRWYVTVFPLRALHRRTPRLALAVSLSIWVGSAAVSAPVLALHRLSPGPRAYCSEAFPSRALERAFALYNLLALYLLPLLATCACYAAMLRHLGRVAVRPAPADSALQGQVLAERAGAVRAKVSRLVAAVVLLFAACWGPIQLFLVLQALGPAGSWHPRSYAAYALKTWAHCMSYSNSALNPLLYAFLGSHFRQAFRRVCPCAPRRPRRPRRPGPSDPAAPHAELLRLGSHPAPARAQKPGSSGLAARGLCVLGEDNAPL
Muscarinic acetylcholine receptor M1 (Homo sapiens), sequence (P11229 whole entry, looked up): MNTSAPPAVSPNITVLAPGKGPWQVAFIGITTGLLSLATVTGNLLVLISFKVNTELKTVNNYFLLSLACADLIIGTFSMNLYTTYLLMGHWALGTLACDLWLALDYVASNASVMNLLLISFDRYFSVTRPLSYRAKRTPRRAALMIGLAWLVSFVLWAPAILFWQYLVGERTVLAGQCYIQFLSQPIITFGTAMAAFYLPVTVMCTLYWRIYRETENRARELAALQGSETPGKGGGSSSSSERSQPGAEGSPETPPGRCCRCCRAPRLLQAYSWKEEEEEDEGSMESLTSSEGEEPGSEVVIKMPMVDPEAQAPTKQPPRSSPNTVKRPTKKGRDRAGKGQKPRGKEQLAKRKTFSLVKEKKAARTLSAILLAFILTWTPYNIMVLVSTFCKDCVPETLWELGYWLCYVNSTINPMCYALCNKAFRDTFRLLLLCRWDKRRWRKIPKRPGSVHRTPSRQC
Beta-2 adrenergic receptor (Homo sapiens), sequence (P07550 whole entry, looked up): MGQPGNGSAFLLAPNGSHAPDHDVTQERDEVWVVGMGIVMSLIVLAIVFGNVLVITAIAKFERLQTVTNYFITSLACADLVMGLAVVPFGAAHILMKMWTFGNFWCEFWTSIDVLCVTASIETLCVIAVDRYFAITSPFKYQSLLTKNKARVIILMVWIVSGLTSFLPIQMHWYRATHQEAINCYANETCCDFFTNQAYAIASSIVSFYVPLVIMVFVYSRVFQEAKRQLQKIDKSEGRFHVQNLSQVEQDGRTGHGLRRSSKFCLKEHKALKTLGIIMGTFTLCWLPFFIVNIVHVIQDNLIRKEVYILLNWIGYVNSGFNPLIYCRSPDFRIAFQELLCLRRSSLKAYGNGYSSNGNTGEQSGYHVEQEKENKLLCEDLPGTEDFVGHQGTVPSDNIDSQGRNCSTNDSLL
Gonadotropin-releasing hormone receptor (Homo sapiens), sequence (P30968 whole entry, looked up): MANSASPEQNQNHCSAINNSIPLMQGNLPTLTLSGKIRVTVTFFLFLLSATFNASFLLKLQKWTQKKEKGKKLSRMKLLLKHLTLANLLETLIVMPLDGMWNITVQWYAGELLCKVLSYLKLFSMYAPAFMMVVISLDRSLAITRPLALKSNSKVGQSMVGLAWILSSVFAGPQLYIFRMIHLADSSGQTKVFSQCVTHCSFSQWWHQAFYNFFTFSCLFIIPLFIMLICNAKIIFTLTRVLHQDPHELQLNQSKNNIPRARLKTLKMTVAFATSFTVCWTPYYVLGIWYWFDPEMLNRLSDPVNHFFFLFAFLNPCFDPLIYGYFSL

For `CN1C(=O)N(C)C(O)C1O` (stereo not drawn), the Potency result in test [1], in [2], in [3], in test [6], in [7] and in test [8] was “inactive” each time. Besides, the Potency result in test [9], in test [10], in test [11], in test [12], in [13] and in [14] was “inactive” in each case. Besides, the Potency entry in test [15], in test [16], in test [17], in test [18], in [19] and in [20] was “inactive” in each case. For the same compound, the outcome in test [4] and in test [5] was inactive.
In the case of `COC(C)(OC)OC`, the Potency entry in test [1], in test [2], in test [3], in test [6], in test [7] and in test [8] was “inactive” throughout. The Potency entry in [9], in test [10], in [11], in test [12], in test [13] and in [14] was “inactive” throughout. The Potency entry in test [15], in [16], in [18], in [19] and in test [20] was “inactive” each time. Also, the result in [4] and in test [5] was inactive.
Regarding `CCOC(=O)C(C)(C)C`, the Potency result in test [1], in test [2], in test [3], in test [6], in test [7] and in test [8] was “inactive” in each case. Also, the Potency result in test [9], in test [10], in test [11], in test [12], in test [13] and in test [14] was “inactive” in each case. For the same compound, the Potency result in test [15], in test [16], in [18], in test [19] and in [20] was “inactive” in each case. Moreover, the result in test [4] and in test [5] was inactive.
In the case of `CCOC(=O)C(Br)c1ccccc1` (stereo not drawn), the Potency entry in test [1], in [2], in test [3], in test [6], in test [7] and in test [8] was “inactive” each time. Besides, the Potency entry in test [9], in [10], in test [11], in test [12], in [13] and in [14] was “inactive” each time. Also, the Potency entry in test [15], in [16], in [18], in test [19] and in test [20] was “inactive” throughout. Moreover, the result in test [4] and in test [5] was inactive.
Take `CCN(CC)CCOc1ccccc1C(=O)CCc1ccccc1`: the Potency result in [1], in [2], in test [3], in [6], in test [7] and in [8] was “inactive” in each case. Also, the Potency result in test [9], in test [10], in [11], in [13], in test [15] and in test [16] was “inactive” each time. The Potency result in test [18], in test [19] and in test [20] was “inactive” in each case. The result in [4] and in test [5] was inactive. Also, the Potency was 1300 nM (active) in [12] and 2310 nM (active) in test [14].
On to `C=C(C)c1cccc(C(C)(C)N=C=O)c1`, for which the Potency entry in test [1], in test [2], in test [3], in [6], in test [7] and in test [8] was “inactive” each time. In addition, the Potency result in test [9], in test [10], in test [11], in test [12], in test [13] and in test [14] was “inactive” throughout. For the same compound, the Potency result in [15], in test [16], in test [17] and in test [20] was “inactive” each time. Besides, the result in test [4] and in test [5] was inactive.
Turning to `Brc1c2ccccc2cc2ccccc12`, the Potency entry in test [1], in test [2], in test [3], in [6], in test [7] and in test [8] was “inactive” in each case. Further, the Potency result in test [9], in [10], in [11], in test [12], in test [13] and in test [14] was “inactive” throughout. The Potency result in test [15], in [16], in [17], in [19] and in test [20] was “inactive” each time. Further, the outcome in test [4] and in [5] was inactive.
